Measurements from PubChem BioAssay (NCATS).
Inconclusive results are not listed. Active and inactive are the calls of the source. Unless noted, the call rests on the fitted dose curve; in most records, active means well fitted curve in the direction sought with a large enough effect; inconclusive means small, poorly fitted or top-dose-only effect, or another doubt; inactive means no such curve, though single readings can be large; an effect the other way counts as inactive or inconclusive.

How the values were obtained:
[1] = AP1 Signaling Pathway (AID 357; active means well fitted curve in either direction with a large enough effect, not every such curve was filed as active;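 further: ME-180 reporter cells stimulated with EGF at its EC50 level; on the % scale 0 is the no-effect control and ±100 the full control effect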); conditions: ME-180 AP-1-bla reporter, EGF-induced, beta-lactamase ratio, 5 h; at 38 µM (top of the series)
In short: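 Titration-series screen for positive or negative modulators of EC50 EGF-induced signaling in ME-180 cells carrying an AP-1-driven beta-lactamase reporter. After 5 hours at 37 degrees Celsius, CCF4 460nm/530nm emission ratio gave %Activity; AC50 values derived.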

[2] = biological target: Cytochrome P450 1A2 (Homo sapiens) (UniProt P05177); test: p450-cyp1a2 (AID 410; calls by dose curve;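 further: -100% = full effect of reference inhibitor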)
In short: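 20nM CYP1A2 with 100uM Luciferin-ME (at Km) in 100mM KPO4; compound preincubated 10 min, NADPH regeneration added, 60 min at room temperature. Luciferin quantified by luminescence after detection reagent; normalized to 57 uM furafylline.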

[3] = NFAT Signaling Pathway (AID 444; active means well fitted curve in either direction with a large enough effect, not every such curve was filed as active;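 further: carbachol stimulus at about its EC50 of 1 µM final; on the % scale 0 is the no-effect control and ±100 the full control effect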); conditions: Jurkat NFAT-bla M1, carbachol, beta-lactamase ratio, 5 h; at 38 µM (top of the series)
In short: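 Jurkat cells with NFAT-driven β-lactamase reporter and co-expressed M1 receptor, stimulated with carbachol (final 1 uM, ~EC50), compound titration, 5 h at 37 °C. CCF4 loaded 1 h at RT; 460/530 nm ratio gave %activity and AC50.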

[4] = Stat Signaling Pathway (AID 446; active means well fitted curve in either direction with a large enough effect, not every such curve was filed as active;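 further: ME-180 cervical cancer cells given 40 pM IL-6 alongside compound; SIE-controlled beta-lactamase reporter measured as 460/530 nm FRET emission ratio; on the % scale 0 is the no-effect control and ±100 the full control effect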); conditions: ME-180 SIE beta-lactamase reporter, IL-6 stimulated, 5 h; at 38 µM (top of the series)
In short: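 Reporter line: ME-180 cervical carcinoma, SIE-beta-lactamase. Treatment: compound with 40 pM IL-6, 5 hrs, 37 C, in low-serum OPTI-MEM with 10 mM HEPES pH 7.3. Detection: 460/530 nm fluorescence.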

[5] = biological target: Glucocorticoid receptor (Homo sapiens) (UniProt P04150); test: GR-GFP Redistribution (AID 450;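 active means compounds whose dose series gives a full or clear partial fitted curve of increased nuclear translocation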; further: potency means the concentration at half of the fitted maximal effect); conditions: U2OS GR-GFP nuclear translocation, laser cytometry, 2 h
[6] = biological target: Glucocorticoid receptor (Homo sapiens) (UniProt P04150); test: GR-EFC Redistribution (AID 451; calls by dose curve; further: potency means the concentration at half of the fitted maximal effect); conditions: CHO-K1 GR-EFC translocation, beta-gal luminescence, 2 h
In short: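 CHO-K1 cells expressing nuclear EA and GR-ED fragments of b-gal; compounds titrated up to 46 uM final, 2 h at 37 C. GR nuclear translocation read as complemented b-gal luminescence after 1 h RT detection.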

[7] = biological target: Mitogen-activated protein kinase 10 (Mus musculus) (UniProt Q61831); test: JNK3 AlphaScreen Assay (AID 530; active means well fitted curve in either direction with a large enough effect, not every such curve was filed as active;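 further: kinase came from lysate of stimulated human HepG2 cells; signal reports phosphorylation of biotinylated GST-cJun 1-79 at Ser73 with 10 µM ATP; on the % scale 0 is the no-effect control and ±100 the full control effect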)
In short: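 Pre-activated (IL-1β/TNFα) JNK3 in HepG2 lysates phosphorylates biotin-GST-cJun(1-79), 10 uM ATP; anti-phospho-cJun(Ser73) AlphaScreen read at room temperature, pH 7.6 Tris buffer. Compounds pre-incubated 15 min as titrations.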

[8] = biological target: 3',5'-cyclic-AMP phosphodiesterase 4B (Homo sapiens) (UniProt Q07343); test: qHTS Assay for Inhibitors of PDE-IV (AID 607; active means well fitted activation curve with a large enough effect in the main read-out, with a control signal flat, not every such curve was filed as active; further: % of control where 0% means no effect)
In short: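 Cell-based read-out of cAMP via a modified cyclic nucleotide-gated channel and membrane potential dye (535/590 nm) in HEK293 cells expressing PDE4 endogenously. Compounds tested up to 22.9 uM final; 100 uM RO 20-1724 reference.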

[9] = biological target: Guanine nucleotide-binding protein G(i) subunit alpha-1 (Homo sapiens) (UniProt P63096); test: qHTS Assay for Inhibitors of RGS12 GoLoco Motif Activity (Green Fluorophore) (AID 879);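 further: 0% = labeled peptide with Gαi1 and full inhibition = labeled peptide alone without protein; negative values mean loss of peptide binding seen as reduced polarization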
In short: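 Fluorescence polarization assay: 50 nM Gαi1 with 10 nM FITC-labeled RGS12 GoLoco peptide in 10 mM Tris pH 7.5, 150 mM NaCl, 0.1 mM GDP, 0.05% NP40, 10 min at room temperature with compound.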

[10] = biological target: Cytochrome P450 3A4 (Homo sapiens) (UniProt P08684); test: qHTS Assay for Activators of Cytochrome P450 3A4 (AID 885); further: nearly all actives have a fitted effect of over 65% in size
In short: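 Signal was normalized against complete inhibition by 57 uM ketoconazole. The reaction used 20nM CYP3A4 with 25uM Luciferin-PPXE, 10-min compound preincubation and a 60-min NADPH-supported step at RT.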

[11] = biological target: Muscarinic acetylcholine receptor M1 (Rattus norvegicus) (UniProt P08482); test: qHTS Assay for Antagonists of Acetylcholine Muscarinic M1 Receptor: Kinetic Measurement of Intracellular Calcium Response (AID 943); further: nearly all actives have a fitted effect of over 75% in size
In short: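 CHO cells expressing rat M1 receptor, Fluo-4 loaded, preincubated 10 min with compound, then stimulated with EC80 carbachol (100 nM final). Kinetic calcium fluorescence over 4 min; response taken as peak over basal signal.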

[12] = biological target: Muscarinic acetylcholine receptor M1 (Rattus norvegicus) (UniProt P08482); test: qHTS Assay for Antagonists of Acetylcholine Muscarinic M1 Receptor: Measurement of IP-One Response (AID 944); further: nearly all actives have a fitted effect of over 75% in size
In short: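 CHO cells stably expressing rat M1, pretreated 10 min with compound, then stimulated 30 min with carbachol at EC80 (200 nM) in LiCl-containing buffer pH 7.4; IP1 accumulation read by HTRF competition (665/620 nm).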

[13] = biological target: Pyruvate kinase PKM (Homo sapiens) (UniProt P14618); test: qHTS Assay for Activators of Human Muscle Pyruvate Kinase (AID 954; active means well fitted curve in the direction sought with a large enough effect, not every such curve was filed as active;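 further: 0% = uninhibited enzyme and -100% = no enzyme or full thiadiazolimine inhibition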)
In short: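 Human PKM2 activity is measured as ATP generation, detected by luciferase-coupled luminescence. The enzyme (0.1 nM) acts on 0.5 mM PEP and 0.1 mM ADP for 1 h at ambient temperature; data are normalized to uninhibited and full-inhibition wells.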

[14] = biological target: Alpha-galactosidase A (Homo sapiens) (UniProt P06280); test: Counterscreen for Glucocerebrosidase Inhibitors: qHTS Assay for Human alpha-Galactosidase at pH 4.5 (AID 992); further: 0% is about no effect
In short: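 Quantitative HTS: compounds tested from 0.7 nM up to 77 uM against 2 nM enzyme with 80 uM 4-MU alpha-D-galactopyranoside. The 20 min room-temperature reaction is stopped with 1M NaOH/1M glycine, pH 10.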

[15] = biological target: alpha-glucosidase (Oryza sativa, rice) (UniProt Q653V4); test: Counterscreen for Glucocerebrosidase Inhibitors: qHTS Assay for Rice alpha-Glucosidase at pH 5.0 (AID 997);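 further: 0% = full activity with enzyme and -100% = basal without enzyme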
In short: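 Rice alpha-glucosidase (4 nM final) with 400 uM 4-methylumbelliferyl-alpha-D-glucopyranoside in citrate buffer pH 5.0, 20 min at room temperature, stopped at pH 10; fluorescence 365/440 nm, compounds 0.7 nM–77 uM, AC50 from Hill fits.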

[16] = Validation of Assay for Modulators of Lamin A Splicing (AID 1459; active means well fitted curve in the direction sought with a large enough effect in the signal ratio; the % refers to the signal ratio;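 further: cells exposed to compound for two days before reading; 0% is about no effect; ratio rise marks activators and ratio drop marks inhibitors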)
In short: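 Splicing correction is reported by an EGFP-containing lamin A minigene in stably transfected S3 HeLa cells, while DsRed2 controls for viability and nonspecific signal. Cells are exposed to compounds for 48 hrs before the GFP over RFP ratio is taken.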

[17] = biological target: DNA repair nuclease/redox regulator APEX1 (Homo sapiens) (UniProt P27695); test: qHTS Validation Assay for Inhibitors of the Human Apurinic/apyrimidinic Endonuclease 1 (APE1) (AID 1705)
In short: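 Endonuclease activity of human APE1 is followed as dequenching when the enzyme incises a tetrahydrofuran abasic site in a short duplex labelled 5'-TAMRA/3'-BHQ-2 (50 nM final), after 15 min enzyme–compound preincubation at room temperature.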

[18] = biological target: Endonuclease 4 (Escherichia coli (strain K12)) (UniProt P0A6C1); test: Counterscreen for APE1 Inhibitors: qHTS Validation Assay for Inhibitors of Endonuclease IV (AID 1708); further: on the % scale 0 is the no-effect control and ±100 the full control effect
In short: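 E. coli EndoIV at 2 nM final, preincubated 15 min at room temperature with compound, then 50 nM TAMRA/BHQ-2 THF abasic-site duplex added. Buffer: 50 mM Tris-HCl pH 7.5, 50 mM NaCl, 2 mM MgCl2, 1 mM DTT, 0.01% Tween-20. Kinetic fluorescence increase, third minus first read.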

[19] = qHTS for differential inhibitors of proliferation of Plasmodium falciparum line 7G8 (AID 1815);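 further: potency means the concentration at half of the fitted maximal effect; parasite growth measured after three days of incubation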

Sequence of Glucocorticoid receptor (Homo sapiens) (P04150 whole entry, looked up, the tested form may be a part): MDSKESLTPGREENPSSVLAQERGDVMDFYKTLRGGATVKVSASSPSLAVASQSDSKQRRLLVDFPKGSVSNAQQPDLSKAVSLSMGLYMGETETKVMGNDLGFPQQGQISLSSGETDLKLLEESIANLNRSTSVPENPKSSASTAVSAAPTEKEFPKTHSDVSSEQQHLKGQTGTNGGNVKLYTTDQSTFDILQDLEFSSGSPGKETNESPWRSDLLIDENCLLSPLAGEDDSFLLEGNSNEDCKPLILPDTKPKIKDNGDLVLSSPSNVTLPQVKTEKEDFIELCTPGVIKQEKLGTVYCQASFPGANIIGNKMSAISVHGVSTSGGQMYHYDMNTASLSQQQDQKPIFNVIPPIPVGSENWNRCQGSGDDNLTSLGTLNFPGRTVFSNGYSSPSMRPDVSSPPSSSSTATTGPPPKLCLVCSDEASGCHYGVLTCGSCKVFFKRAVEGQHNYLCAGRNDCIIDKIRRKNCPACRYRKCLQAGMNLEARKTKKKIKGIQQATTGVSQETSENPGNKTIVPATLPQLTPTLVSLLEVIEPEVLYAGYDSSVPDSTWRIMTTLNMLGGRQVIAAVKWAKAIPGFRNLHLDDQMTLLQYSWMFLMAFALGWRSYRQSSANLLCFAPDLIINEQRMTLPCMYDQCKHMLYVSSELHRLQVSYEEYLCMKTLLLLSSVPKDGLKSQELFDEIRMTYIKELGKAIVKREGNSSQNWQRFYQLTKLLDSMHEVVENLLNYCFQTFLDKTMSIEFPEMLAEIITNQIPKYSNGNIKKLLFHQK
Sequence of Muscarinic acetylcholine receptor M1 (Rattus norvegicus) (P08482 whole entry, looked up): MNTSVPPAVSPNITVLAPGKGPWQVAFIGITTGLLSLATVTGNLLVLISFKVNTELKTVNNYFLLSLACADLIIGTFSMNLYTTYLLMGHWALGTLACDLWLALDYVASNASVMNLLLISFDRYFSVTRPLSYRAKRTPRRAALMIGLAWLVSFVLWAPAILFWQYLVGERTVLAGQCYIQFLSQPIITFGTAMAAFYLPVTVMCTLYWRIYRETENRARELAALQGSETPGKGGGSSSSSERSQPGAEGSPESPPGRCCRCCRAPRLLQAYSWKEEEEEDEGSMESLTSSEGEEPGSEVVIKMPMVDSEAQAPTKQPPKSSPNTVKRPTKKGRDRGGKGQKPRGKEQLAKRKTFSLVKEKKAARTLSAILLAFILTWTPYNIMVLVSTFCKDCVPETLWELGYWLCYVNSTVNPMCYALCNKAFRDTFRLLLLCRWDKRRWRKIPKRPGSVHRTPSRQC
Sequence of 3',5'-cyclic-AMP phosphodiesterase 4B (Homo sapiens) (Q07343 whole entry, looked up): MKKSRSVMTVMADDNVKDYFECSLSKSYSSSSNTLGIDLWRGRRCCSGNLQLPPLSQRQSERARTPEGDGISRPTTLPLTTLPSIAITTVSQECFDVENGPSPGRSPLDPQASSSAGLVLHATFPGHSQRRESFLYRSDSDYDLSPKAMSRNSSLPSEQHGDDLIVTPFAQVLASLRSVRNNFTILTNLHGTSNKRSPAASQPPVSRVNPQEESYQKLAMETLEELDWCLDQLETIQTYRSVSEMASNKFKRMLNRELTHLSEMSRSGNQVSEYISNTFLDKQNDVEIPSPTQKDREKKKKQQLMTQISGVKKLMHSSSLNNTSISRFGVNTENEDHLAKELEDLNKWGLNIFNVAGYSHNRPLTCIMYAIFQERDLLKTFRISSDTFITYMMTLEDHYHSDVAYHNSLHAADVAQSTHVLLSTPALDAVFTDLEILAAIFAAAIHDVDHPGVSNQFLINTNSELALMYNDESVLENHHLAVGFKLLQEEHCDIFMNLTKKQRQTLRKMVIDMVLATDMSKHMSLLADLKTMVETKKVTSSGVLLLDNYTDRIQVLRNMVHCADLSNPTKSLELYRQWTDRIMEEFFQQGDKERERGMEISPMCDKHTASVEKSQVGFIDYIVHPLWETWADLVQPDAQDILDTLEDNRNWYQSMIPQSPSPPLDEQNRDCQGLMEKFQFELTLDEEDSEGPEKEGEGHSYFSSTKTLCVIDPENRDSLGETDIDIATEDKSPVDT
Sequence of Cytochrome P450 3A4 (Homo sapiens) (P08684 whole entry, looked up): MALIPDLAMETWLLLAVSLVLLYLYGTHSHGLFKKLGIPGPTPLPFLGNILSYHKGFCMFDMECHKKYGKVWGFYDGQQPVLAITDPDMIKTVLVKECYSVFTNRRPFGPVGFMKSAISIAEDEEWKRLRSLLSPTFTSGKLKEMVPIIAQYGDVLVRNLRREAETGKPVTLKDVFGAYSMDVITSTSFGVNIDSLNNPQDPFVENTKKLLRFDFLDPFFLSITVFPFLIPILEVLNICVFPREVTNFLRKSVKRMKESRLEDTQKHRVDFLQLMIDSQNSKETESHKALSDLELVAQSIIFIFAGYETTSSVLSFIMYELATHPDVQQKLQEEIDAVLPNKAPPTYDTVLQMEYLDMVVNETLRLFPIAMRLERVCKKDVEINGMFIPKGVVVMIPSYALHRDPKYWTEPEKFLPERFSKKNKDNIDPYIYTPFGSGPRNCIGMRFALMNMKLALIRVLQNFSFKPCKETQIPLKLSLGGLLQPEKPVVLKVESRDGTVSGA
Sequence of Cytochrome P450 1A2 (Homo sapiens) (P05177 whole entry, looked up): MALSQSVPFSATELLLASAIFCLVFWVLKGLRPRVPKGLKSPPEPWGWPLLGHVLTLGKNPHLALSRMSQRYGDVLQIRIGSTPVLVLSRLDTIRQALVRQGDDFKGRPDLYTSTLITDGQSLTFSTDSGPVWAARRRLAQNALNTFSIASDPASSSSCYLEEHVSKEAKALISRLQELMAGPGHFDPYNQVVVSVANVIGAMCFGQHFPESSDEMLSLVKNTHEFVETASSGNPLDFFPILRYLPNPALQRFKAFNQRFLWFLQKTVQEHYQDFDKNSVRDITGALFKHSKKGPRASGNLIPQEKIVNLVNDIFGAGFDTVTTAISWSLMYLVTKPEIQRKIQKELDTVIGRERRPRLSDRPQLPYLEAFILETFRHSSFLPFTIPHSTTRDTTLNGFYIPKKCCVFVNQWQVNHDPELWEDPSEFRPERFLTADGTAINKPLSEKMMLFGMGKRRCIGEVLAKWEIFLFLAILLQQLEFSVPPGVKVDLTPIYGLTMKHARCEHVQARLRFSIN
Sequence of Alpha-galactosidase A (Homo sapiens) (P06280 whole entry, looked up): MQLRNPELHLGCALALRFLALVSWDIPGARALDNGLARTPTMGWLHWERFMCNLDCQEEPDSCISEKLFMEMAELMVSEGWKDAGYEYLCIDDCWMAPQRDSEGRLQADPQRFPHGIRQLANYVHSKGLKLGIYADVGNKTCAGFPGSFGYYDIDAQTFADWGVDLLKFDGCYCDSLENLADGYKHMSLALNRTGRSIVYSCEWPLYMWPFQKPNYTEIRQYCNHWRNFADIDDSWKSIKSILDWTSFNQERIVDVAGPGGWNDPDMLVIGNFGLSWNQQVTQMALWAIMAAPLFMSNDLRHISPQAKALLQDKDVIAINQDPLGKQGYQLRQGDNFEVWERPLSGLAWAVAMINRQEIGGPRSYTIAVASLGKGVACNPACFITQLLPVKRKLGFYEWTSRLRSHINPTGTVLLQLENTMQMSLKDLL
Sequence of DNA repair nuclease/redox regulator APEX1 (Homo sapiens) (P27695 whole entry, looked up): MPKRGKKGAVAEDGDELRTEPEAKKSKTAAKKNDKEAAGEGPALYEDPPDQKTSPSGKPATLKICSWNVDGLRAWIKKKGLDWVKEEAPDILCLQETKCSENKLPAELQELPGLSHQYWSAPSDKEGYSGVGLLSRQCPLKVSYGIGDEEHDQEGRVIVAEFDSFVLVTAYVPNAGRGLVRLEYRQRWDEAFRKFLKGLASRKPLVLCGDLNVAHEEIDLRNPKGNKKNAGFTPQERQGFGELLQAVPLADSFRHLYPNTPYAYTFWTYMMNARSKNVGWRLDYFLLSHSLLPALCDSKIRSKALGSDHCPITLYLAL
Sequence of Pyruvate kinase PKM (Homo sapiens) (P14618 whole entry, looked up): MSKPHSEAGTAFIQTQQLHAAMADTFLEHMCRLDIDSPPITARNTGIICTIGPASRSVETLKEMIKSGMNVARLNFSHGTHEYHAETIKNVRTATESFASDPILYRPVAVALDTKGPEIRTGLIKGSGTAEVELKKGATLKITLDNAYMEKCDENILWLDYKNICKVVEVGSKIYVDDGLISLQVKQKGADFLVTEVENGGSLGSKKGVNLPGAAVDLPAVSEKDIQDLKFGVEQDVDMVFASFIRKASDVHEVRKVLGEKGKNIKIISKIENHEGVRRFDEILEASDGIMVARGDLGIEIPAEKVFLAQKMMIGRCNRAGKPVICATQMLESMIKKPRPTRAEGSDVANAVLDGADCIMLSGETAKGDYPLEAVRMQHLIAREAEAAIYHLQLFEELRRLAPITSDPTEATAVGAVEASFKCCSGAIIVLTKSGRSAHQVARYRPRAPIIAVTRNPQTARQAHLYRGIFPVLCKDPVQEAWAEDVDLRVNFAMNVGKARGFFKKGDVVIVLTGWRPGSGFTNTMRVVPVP
Sequence of Guanine nucleotide-binding protein G(i) subunit alpha-1 (Homo sapiens) (P63096 whole entry, looked up): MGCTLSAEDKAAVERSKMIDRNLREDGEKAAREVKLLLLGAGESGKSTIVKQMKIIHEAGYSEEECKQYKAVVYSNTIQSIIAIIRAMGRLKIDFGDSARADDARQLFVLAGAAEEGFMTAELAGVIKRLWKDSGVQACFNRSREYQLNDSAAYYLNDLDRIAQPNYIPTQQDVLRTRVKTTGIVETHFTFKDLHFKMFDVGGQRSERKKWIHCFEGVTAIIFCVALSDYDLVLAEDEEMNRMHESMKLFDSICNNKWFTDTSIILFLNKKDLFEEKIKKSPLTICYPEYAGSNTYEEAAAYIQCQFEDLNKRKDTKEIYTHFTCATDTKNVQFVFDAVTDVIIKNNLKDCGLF

COC(=O)c1c(-c2cc(OC)c(OC)c(OC)c2)c2ccnc(OCc3ncccn3)c2c(=O)n1Cc1ccnc(C)c1
active: Potency [19] 3.98 µM
inactive: activity change, negative = inhibition [1] -4.4% | Potency [2] | activity change, negative = inhibition [3] 4.39% | activity, negative = inhibition [4] -8.52% | Potency [5] > 46 µM | Potency [6] > 46 µM | Potency [7] | Potency [8] | outcome [9] | Potency [10] | Potency [11] | Potency [12] | outcome [13] | outcome [14] | outcome [15] | outcome [16] | Potency [17] | Potency [18]
